Assay outcomes deposited in PubChem by several laboratories.
Compounds with a hit are over-represented: about 27% of the library has one in this group of screens.
CYP2C19 act: cytochrome P450 2C19 (human) activation | P33261 | recombinant CYP2C19, luciferin-H EGE luminescence; hits give high values; 0 = fully inhibited enzyme, 1 = untreated enzyme | activation factor at 5 µM | 96,000 tested, under 10 active | AID 1025;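 active = activation factor of at least 2 at 5 µM in the primary screen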;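 also: 0 = wells with 2.5 mM tranylcypromine and 1 = vehicle-only wells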
CYP2C9 inhib: inhibitors of human CYP2C9. inhibition, % at 5 µM. hit rate 20% among 96,000. CYP2C9 Supersomes, luciferin-H conversion, luminescence. P11712;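 active = blocking of liver enzyme CYP2C9 beyond about 50% at 5 µM, limit read from the data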
CYP2C19 inhib: human CYP2C19 inhibition. CYP2C19 Supersomes, luciferin-H EGE luminescence, 30 min. hit rate 21% among 96,000. P33261. inhibition, % at 5 µM. AID 778;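 active = CYP2C19 inhibition above a set limit at 5 µM in the primary screen, cut at about 50% in these data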;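 also: plate controls were negative control wells for no effect and 2.5 mM tranylcypromine positive control for full effect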
sEH inhibitor: soluble epoxide hydrolase (human) inhibition | P34913 | recombinant human sEH enzymatic activity assay | inhibition, % at 2 µM | hit rate 0.34% among 91,000 | AID 707; in the data active = inhibition above about 80%
Target sequence (P34913 whole entry, looked up): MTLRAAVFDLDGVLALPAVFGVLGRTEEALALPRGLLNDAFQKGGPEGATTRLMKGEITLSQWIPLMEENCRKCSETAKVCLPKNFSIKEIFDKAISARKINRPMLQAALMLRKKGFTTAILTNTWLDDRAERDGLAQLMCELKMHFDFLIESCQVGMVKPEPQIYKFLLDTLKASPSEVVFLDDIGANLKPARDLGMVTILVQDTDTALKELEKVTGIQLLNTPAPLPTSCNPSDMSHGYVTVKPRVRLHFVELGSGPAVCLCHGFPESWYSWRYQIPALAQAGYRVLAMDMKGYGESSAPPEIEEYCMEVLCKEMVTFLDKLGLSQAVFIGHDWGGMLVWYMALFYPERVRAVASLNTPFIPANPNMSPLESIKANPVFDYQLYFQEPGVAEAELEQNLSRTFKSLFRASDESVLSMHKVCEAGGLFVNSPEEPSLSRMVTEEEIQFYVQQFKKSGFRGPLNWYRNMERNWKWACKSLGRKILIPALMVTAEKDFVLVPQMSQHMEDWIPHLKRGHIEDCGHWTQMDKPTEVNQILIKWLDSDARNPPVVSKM
CYP2C9 act: activators of human CYP2C9. recombinant CYP2C9, luciferin-H conversion, luminescence; hits give high values; factor 1 = untreated enzyme, 0 = blocked. activation factor at 5 µM. hit rate 1.4% among 96,000;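 active = activation factor of 2 or more for CYP2C9 at a 5 µM dose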;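 also: 0 = sulfaphenazole-blocked wells and 1 = vehicle-only wells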
sEH activator: soluble epoxide hydrolase (human) activation | activation, % at 2 µM | purified human sEH enzymatic activity, activator screen | P34913 | AID 717 | hit rate 0.04% among 91,000; in the data active = activation above about 37%
The depositor's hits bear a star; · = no result given.

SMILES	CYP2C19 act	CYP2C9 inhib	CYP2C19 inhib	sEH inhibitor	CYP2C9 act	sEH activator
CC(=O)C1(c2ccccc2)CCNCC1	1	5	1	16	0.9	-17
COc1ccccc1CC1/C(=N/O)C2CCN1CC2 (stereo not given)	0.8	9	18	-1	0.9	-1
CCCCSP1(=S)NCCCN1	0.8	10	21	·	0.9	·
CCOC(=O)c1ccc(N2C(=O)CC(N3CCC(C#N)(c4ccccc4)CC3)C2=O)cc1 (stereo not given)	0.8	20	22	9	0.8	-9
COc1ccccc1CN1CCCCC1c1cccnc1 (stereo not given)	0.5	-9	50*	10	1.1	-11
Nc1c(C(=O)OCC2CCCO2)c2nc3ccccc3nc2n1Cc1cccs1 (stereo not given)	0.6	57*	41	-21	0.4	19
COc1ccccc1N1CCN(Cc2ccc(Br)s2)CC1	0.1	78*	94*	·	0.2	·
Cc1ccc(S(=O)(=O)Cc2ccc(C(=O)N3CCC4(CC3)OCCO4)o2)cc1	0.4	70*	62*	4	0.3	-3
Cc1cc(N2C(=O)C3CCCN3C2c2cccc(Cl)c2)no1 (stereo not given)	·	·	·	-20	·	18
CCCCn1c(O)c(C(C)=Nc2ccc(OCC)cc2)c(=O)[nH]c1=O	0.8	43	25	4	0.6	-2
Cc1cc(OCC(=O)Nc2cc(C)nn2-c2ccccn2)c2c3c(c(=O)oc2c1)CCC3	1	48	3	·	0.5	·
CCOC(=O)C1=C(N)OC2=C(C(=O)CC(C)(C)C2)C12C(=O)Nc1ccccc12 (stereo not given)	1	11	4	·	0.9	·
Cn1c(O)c(C=NC2C(=O)C3(C)CCC2C3(C)C)c(=O)n(C)c1=O (stereo not given)	0.8	30	18	-12	0.7	14
COc1ccc(Br)cc1CN1CCN(C(=O)Cc2ccccc2)CC1	0.1	81*	88*	8	0.2	-6
CCOC(=O)c1cc(C)n(CCc2cnc[nH]2)c1C	0	99*	100*	·	0	·
O=C(CF)NC(Nc1cccc2cccnc12)C(Cl)(Cl)Cl (stereo not given)	0.1	41	89*	-16	0.6	13
Cc1nc2cc(-c3ccccc3)nn2c(C)c1CCC(=O)N1CCC2(CC1)OCCO2	0.9	2	10	·	1	·
Cc1oc2ccc(OC(=O)N(C)C)cc2c1C(=O)OC(C)C	0.2	65*	78*	0	0.4	4
CCOC(=O)C(C)(CC)NC(=O)CSP(=S)(OCC)OCC (stereo not given)	0	91*	98*	-7	0.1	7
Cc1ccccc1Cc1c(C)nc2nc(SCC(=O)N3CCC4(CC3)OCCO4)nn2c1C	0.5	89*	47	-4	0.1	2
CN(C)CCCN=Cc1c(O)n(CCc2ccc(F)cc2)c(=O)[nH]c1=O	1	22	0	-16	0.8	17
CCOC(=O)C1=C(N)Oc2c(c(=O)oc3ccccc23)C12C(=O)N(C)c1ccccc12 (stereo not given)	0.9	31	10	3	0.7	-4
COc1ccc(C2SCC(=O)Nc3c2c(C)nn3-c2ccccc2)cc1 (stereo not given)	0.9	52*	11	1	0.5	-2
Cn1c2ccccc2c2cnn(CC(=O)N3CCC4(CC3)OCCO4)c(=O)c21	0.4	14	57*	12	0.9	-13
Cc1cc(C)n(CCOC(=O)C2C(C=C(Cl)Cl)C2(C)C)n1 (stereo not given)	0.1	75*	92*	6	0.3	-3
SMILES	CYP2C19 act	CYP2C9 inhib	CYP2C19 inhib	sEH inhibitor	CYP2C9 act	sEH activator
COc1ccccc1N1CCN(Cc2cc(C)c(C)cc2O)CC1	0.2	-110	79*	31	2.1*	-30
c1cncc(C2CC(c3cccs3)n3ncnc3N2)c1 (stereo not given)	0.9	-2	12	·	1	·
CCN1CCN(C(=O)Cc2coc3ccc4ccccc4c23)CC1	0.9	-36	6	-12	1.4	8
Cc1ccc(NC(=O)CN2C(=O)CN=C(c3ccccc3)c3cc(Cl)ccc32)cc1	0.1	80*	90*	-3	0.2	2
Cc1ccc(Cc2c(C)nc3nc(SCC(=O)N4CCC5(CC4)OCCO5)nn3c2C)cc1	0.5	65*	52*	14	0.4	-16
c1ccc2c(CN3CCCCCCC3)c[nH]c2c1	1	6	0	9	0.9	-6
O=S1(=O)CC2(N3CCOCC3)CCCCCCC21 (stereo not given)	0.8	1	18	-19	1	17
CCCC(C)C1(CC)C(=O)NC(=Nc2ccc(F)cc2)NC1=O (stereo not given)	0.8	58*	17	-6	0.4	5
CC(C)CCP(=O)(O)c1ccccc1	1	20	4	9	0.8	-7
CN(C)P1(N(C)C)=NC(C(F)(F)F)=NC(C(F)(F)F)=N1	0.9	-20	15	·	1.2	·
CCC(=NCc1cccnc1)c1c(O)n(Cc2ccccc2)c(=O)[nH]c1=O	0	69*	95*	-3	0.3	1
COc1ccc2c(c1)c(C(=O)O)c(C)n2C(C)C	·	·	·	4	·	-2
CCOc1ccc(N=C2SCCCN2C)cc1	·	·	·	12	·	-9
Cc1ccc(-n2nc(C)c3c2NC(=O)CSC3c2ccc3c(c2)OCO3)cc1 (stereo not given)	0.7	44	34	·	0.6	·
CCCCn1c(O)c(C(C)=NC(Cc2c[nH]c3ccccc23)C(=O)OC)c(=O)[nH]c1=O (stereo not given)	0	97*	95*	-6	0	7
c1cncc(C2CCCCN2Cc2ccc3c(c2)OCO3)c1 (stereo not given)	0	20	97*	17	0.8	-17
CC1CCN(S(=O)(=O)c2ccc(NN=C(C#N)C#N)cc2)CC1	1	94*	4	14	0.1	-12
O=C(Nc1ccc(Cl)cc1)O/N=C(\c1ccccc1)c1ccccn1	0.8	57*	18	24	0.4	-22
O=C(CCN1CCOCC1)NCC(=O)Nc1ccc(Br)cc1C(=O)c1ccccc1	1.1	-4	-8	-4	1	2
C=Cn1ccnc1P(=S)(c1ccn(C)c1)c1nccn1C=C	1.1	-14	-9	-1	1.1	3
O=C(c1sc2ccccc2c1Cl)N1CCC2(CC1)OCCO2	0.2	-79	82*	8	1.8	-10
CC(C)(C)c1nc(N2CCN(C(=O)c3ccco3)CC2)c2nnn(Cc3ccccc3Cl)c2n1	0.4	95*	62*	-18	0.1	22
Cc1ccc(CS(=O)(=O)CCC(=O)N2CCC3(CC2)OCCO3)cc1	1.2	-17	-18	15	1.2	-12
O=C1OCCC1NC1=NCCC1 (stereo not given)	1	1	-2	-1	1	4
CCn1nc(-c2cccs2)nc2c(=O)n(C)c(=O)nc1-2	0	91*	99*	·	0.1	·
